Hits are enriched below; roughly 0.92% of the tested compounds scored in any of these assays.
APE1 inh-1 = qHTS Assay for Inhibitors of the Human Apurinic/apyrimidinic Endonuclease 1 (APE1); Potency, µM (series often up to 65.8 µM), without a hit: at the highest dose activity change, negative = inhibition, most hits filed as inhibitors; 350,000 compounds, 0.35% hits; AID 2517, 2012; recombinant APE1, TAMRA/BHQ-2 abasic DNA cleavage fluorescence;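 further: plate controls were vehicle for no effect and reference inhibitor for full effect; nearly all actives have a fitted effect of over 55% in size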
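Step 1: APE1 (0.75 nM) with compound, 15 min RT. Step 2: add 50 nM fluorophore/quencher THF duplex. Step 3: three fluorescence reads 60 s apart (525/598 nm); read 3 minus read 1 = reaction progress.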
TDP1 inh = qHTS Assay for Inhibitors of Tyrosyl-DNA Phosphodiesterase (TDP1). Tyrosyl-DNA phosphodiesterase 1 (Homo sapiens), Q9NUW8. recombinant TDP1, AlphaScreen DNA substrate cleavage. Potency, µM (titrated, usually from 130 µM), for inactives: at the highest dose activity change, negative = inhibition, hits mostly inhibitors. 350,000 compounds, 0.28% hits. AID 485290, 2010; further: nearly all actives have a fitted effect of over 40% in size
Target sequence (Q9NUW8 whole entry, looked up): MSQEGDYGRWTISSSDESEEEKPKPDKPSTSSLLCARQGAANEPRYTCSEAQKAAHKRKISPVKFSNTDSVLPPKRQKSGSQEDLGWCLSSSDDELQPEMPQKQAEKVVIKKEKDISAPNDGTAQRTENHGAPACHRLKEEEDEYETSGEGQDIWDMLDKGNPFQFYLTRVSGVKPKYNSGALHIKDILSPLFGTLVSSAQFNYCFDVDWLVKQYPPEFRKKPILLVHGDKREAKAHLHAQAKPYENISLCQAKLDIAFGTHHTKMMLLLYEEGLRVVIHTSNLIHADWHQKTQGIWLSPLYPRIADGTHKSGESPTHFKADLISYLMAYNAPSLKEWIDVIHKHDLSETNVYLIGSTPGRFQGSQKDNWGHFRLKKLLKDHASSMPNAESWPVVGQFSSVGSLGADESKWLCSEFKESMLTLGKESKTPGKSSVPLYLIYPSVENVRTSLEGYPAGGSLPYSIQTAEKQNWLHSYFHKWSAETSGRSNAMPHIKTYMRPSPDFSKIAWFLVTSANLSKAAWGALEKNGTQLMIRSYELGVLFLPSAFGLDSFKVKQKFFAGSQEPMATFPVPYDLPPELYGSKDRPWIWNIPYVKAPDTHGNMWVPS
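AlphaScreen read-out: signal falls as enzyme removes the 3' tyrosine-FITC from a 5'-biotinylated DNA oligo (15 nM, 5 min, RT). Enzyme was E. coli-made recombinant Tdp1 at 1 nM, exposed to compound for 15 min beforehand; beads 10 ug/ml, 10 min.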
BLM inh = qHTS Assay for Inhibitors of Bloom's syndrome helicase (BLM); RecQ-like DNA helicase BLM (Homo sapiens), P54132; 350,000 compounds, 0.2% hits; AID 2528, 2010; Potency, µM (top dose mostly 56.1 µM), without a hit: top-dose activity change, negative = inhibition, most hits filed as inhibitors; recombinant BLM DNA unwinding, fluorescence dequenching;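 further: plate controls were vehicle for no effect and no enzyme for full effect; nearly all actives have a fitted effect of over 35% in size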
FEN1 inhibitor = qHTS Assay for the Inhibitors of Human Flap endonuclease 1 (FEN1); AID 588795, 2011; Recombinant FEN1 flap cleavage, fluorescence, 15 min; P39748; Potency, µM (series often up to 114 µM), for the others: at the highest dose activity change, negative = inhibition, hits mostly inhibitors; 390,000 compounds, 0.35% hits; further: nearly all actives have a fitted effect of over 65% in size
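FEN1 at 10 nM preincubated with compounds 15 min at room temperature, then flap DNA substrate added at 50 nM final. Signal read at 0 and 15 min; concentration-response fitted with four-parameter Hill equation.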
RECQ1 inh = qHTS Assay for Inhibitors of RecQ-Like Dna Helicase 1 (RECQ1). 240,000 compounds, 0.54% hits. AID 2549, 2010. RECQ1 DNA unwinding, red fluorescence kinetic read. Potency, µM (top dose mostly 57.3 µM), for inactives: at the highest dose activity, negative = inhibition, usual class: inhibitors. ATP-dependent DNA helicase Q1 (Homo sapiens), P46063;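 further: plate controls were vehicle for no effect and no enzyme for full effect; nearly all actives have a fitted effect of over 30% in size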
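RECQ1T1 50 nM; forked duplex (20 bp + 30-nt ss tails) 200 nM, ATP 2 mM final; pH 8.0, 2 mM MgCl2, 2.5 ug/ml poly(dI-dC); 15 min compound preincubation; discontinuous kinetic read over 2 h at RT.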
APE1 dye cs = Counterscreen for APE1 Inhibitors: Fluorescent Dye Displacement Assay; 480 compounds, 7% hits; shares compounds with APE1 inh-1; DNA fluorescent dye displacement counterscreen, fluorescence; Potency, µM (top dose mostly 28.5 µM), without a hit: at the top dose activity change, negative = inhibition, hits mostly inhibitors;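 further: loss of thiazole orange fluorescence as the dye is displaced from duplex DNA; 0% = ThO with dsDNA and no compound and -100% = ThO without dsDNA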
EndoIV counter = Counterscreen for APE1 Inhibitors: qHTS Assay for Inhibitors of Endonuclease IV | shares compounds with APE1 inh-1 | E. coli Endo IV, fluorogenic AP-site DNA cleavage | Potency, µM (series often up to 27.1 µM), for inactives: at the top dose activity change, negative = inhibition, usual class: inhibitors | 560 compounds, 4% hits;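 further: plate controls were uninhibited enzyme wells for no effect and no enzyme buffer wells for full effect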
APE1 inh-2 = Confirmation qHTS Assay for Inhibitors of the Human Apurinic/apyrimidinic Endonuclease 1 (APE1) | purified APE1, fluorogenic abasic-site DNA cleavage | shares compounds with APE1 inh-1 | 750 compounds, 44% hits | Potency, µM (series often up to 57.1 µM), without a hit: at the top dose activity change, negative = inhibition, hits mostly inhibitors; further: nearly all actives have a fitted effect of over 30% in size
APE1 FP = qHTS FP-Based Assay for Inhibitors of the Human Apurinic/apyrimidinic Endonuclease 1 (APE1). Potency, µM (doses to about 28.5 µM), without a hit: top-dose activity, negative = inhibition, actives largely listed as inhibitors. APE1 binding to TAMRA-labelled double-stranded DNA, fluorescence polarization displacement. shares compounds with APE1 inh-1. 480 compounds, 7% hits
Numbers without * were called inactive; i = inactive; ? = inconclusive; · = not tested or not shown; ! = not confirmed by another sample; [ ] = another dose, or the depositor's remark. The call rests on the fitted dose curve; in most records, active means well fitted curve in the direction sought with a large enough effect; inconclusive means small, poorly fitted or top-dose-only effect, or another doubt; inactive means no such curve, though single readings can be large; an effect the other way counts as inactive or inconclusive. Unless noted, on the % scale 0 is the no-effect control and ±100 the full control effect; potency means the concentration at half of the fitted maximal effect.

SMILES	APE1 inh-1	TDP1 inh	BLM inh	FEN1 inhibitor	RECQ1 inh	APE1 dye cs	EndoIV counter	APE1 inh-2	APE1 FP
O=C(O)c1ccc(-n2cccc2/C=C2/NC(=O)N(c3ccccc3)C2=O)cc1	2.51µM*	·	-2.2%	?	25.1µM*	-2.6%	-11.5%	3.98µM*	12.6µM*
C[n+]1ccc(/C=C/c2ccc(F)cc2)c2ccccc21	·	·	·	-7.4%	·	·	·	·	·
CCOC(=O)CNS(=O)(=O)c1cc(-c2nn(C)c(=O)c3ccccc23)ccc1C	35.5µM*	50.1µM*	1.2%	-0.3%	-3.1%	-6.5%	8.7%	10µM*	-13.9%
COc1ccc(N2CCN(C(=O)CSc3nc(-c4ccc(C(C)C)cc4)no3)CC2)cc1	·	5.3%	-1.1%	2.9%	·	·	·	·	·
NC[C@@H](O)c1ccc(O)c(O)c1	1µM*	?	12.6µM*!	·	14.1µM*!	·	-5.4%[57.1 µM]	3.98µM*	·
Cc1ccc(NC(=O)/C(C#N)=C\c2ccc(-c3ccc(Cl)cc3)o2)c(C)c1	·	2.2%[12.3 µM]	-3.6%	-14.1%	·	·	·	·	·
CC(=O)OC1CC2C(C)(C)C(O)CC[C@@]2(C)C2CC[C@@]3(C)C(c4ccoc4)OC(=O)C4OC43[C@]12C (some centres not stated)	?	15.2%[56.1 µM]	-2.5%	·	-6.3%	1.0%[57.1 µM]	0.8%[57.1 µM]	?	0.3%[57.1 µM]
Cn1cc(C2=C(c3ccc(Cl)cc3Cl)C(=O)NC2=O)c2ccccc21	?	0.8%	-4.1%	?	?	·	-9.3%[57.1 µM]	25.1µM*	·
Cn1nnnc1Sc1ncnc2scc(-c3ccc(C(F)(F)F)cc3)c12	-4.3%	5.5%	·	-17.9%	·	·	·	·	·
Cc1cc(C)c2c(=O)n(CC(=O)Nc3ccc(Cl)cc3)sc2n1	-5.0%	·	-1.8%	?	-5.7%	·	·	·	·
O=C1/C(=C/c2ccco2)SC(=S)N1CC1CCCO1 (configuration not stated)	10µM*	-5.0%	-27.3%	-23.3%	22.4µM*	-7.4%	-2.7%	7.94µM*	-12.3%
CCc1ccccc1S(=O)(=O)Cc1ccc(C(=O)NCCc2ccc(Cl)cc2)o1	·	4.6%	-5.5%	-16.4%	·	·	·	·	·
Cc1cc(C=O)c(C)n1-c1ccc(Cl)c(C(=O)O)c1	5.62µM*	44.7µM*	-2.8%	?	28.2µM*	5.8%	8.4%	8.91µM*	-23.0%
COCCNC(=O)c1cc2c(-c3ccc(Cl)cc3)nn(C)c2s1	?	0.0%	-9.5%	?	-5.5%	·	·	·	·
COC/C=C/C1=CC2=CC(=O)C(C)(OC(=O)c3ccco3)C(=O)C2=CO1 (configuration not stated)	20µM*	-13.7%	-14.3%	·	28.2µM*	?	?	?	12.6µM*
O=C(NCc1ccncc1)c1ccc(NS(=O)(=O)c2ccccc2)cc1	·	·	·	-3.5%	·	·	·	·	·
